In the supplement of paper PMC8540655 one finds larval motility data, which are given here for 20 compounds.

Each structure is given as a SMILES string.

One test deals with Aedes aegypti larvae. The test is described as follows: larval motility relative to same well at 0 h (fraction); higher = more motile (less active compound), active = 0.4 or less. The conditions noted are these: 10 µM; 2 h. The procedure:
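MMV Pandemic Response Box compounds were tested at 10 µM (1% v/v DMSO) on Aedes aegypti larvae (18-24 h after hatching, about 10 per well, 96-well plates). Motility was quantified with INVAPP (200-frame movies) at 0, 2 and 24 h. Each well's motility was divided by its own 0 h score, and the median of 3 independent screens is reported.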
Regarding `CC(C)(C)NC(=O)[C@@H]1C[C@@H]2CCCC[C@@H]2CN1C[C@@H](O)[C@H](Cc1ccccc1)NC(=O)[C@H](CC(N)=O)NC(=O)c1ccc2ccccc2n1`, the larval motility is 1.43 (inactive).
On the same count and under the same terms, next, `CN(C)CC(=O)Nc1ccc2[nH]c(=O)c3ccccc3c2c1`: 0.338 (active).
Same read-out and setting: next, `CC[N+]1(C/C2=C/CCCCCC2)CCC(NC(=O)C2c3cc(Cl)ccc3Oc3ccc(Cl)cc32)CC1` (stereo not given): 1.22 (inactive).
Same read-out and setting: the same measure for `C[C@H](c1cccc2ccccc12)N(C)Cc1ccccc1`: 1.02 (inactive); for `CC1=C(/C=C/C(C)=C/C=C/C(C)=C/C(=O)Nc2ccc(O)cc2)C(C)(C)CCC1`: 0.95 (inactive); for `CCC(C)n1ncn(-c2ccc(N3CCN(c4ccc(OCC5COC(Cn6cncn6)(c6ccc(Cl)cc6Cl)O5)cc4)CC3)cc2)c1=O` (stereo not given): 0.656 (inactive).
For the compound `Oc1cccc(C(Nc2nccs2)c2ccc3cccnc3c2O)c1` (stereo not given), the larval motility was 1.09 (inactive).
With `O=C(NCc1ncc(C(F)(F)F)cc1Cl)c1c(Cl)cccc1Cl`, the larval motility was 1.3 (inactive).
For `COc1ccc(CNC(=O)C2CCN([C@H](C)c3cccc4ccccc34)CC2)cc1`, the larval motility is 0.771 (inactive).
Same read-out and setting: next, `CCOC(=O)N[C@@H]1CC[C@@H]2[C@@H](C1)C[C@H]1C(=O)O[C@H](C)[C@H]1[C@H]2/C=C/c1ccc(-c2cccc(F)c2)cn1`: 1.18 (inactive).
As to `Oc1c(C(Nc2ccccn2)c2ccccc2)ccc2cccnc12` (stereo not given), the larval motility was 0.721 (inactive).
Same read-out and setting: the same measure for `OC[C@@H]1CC[C@H](n2cnc3c(O)ncnc32)O1`: 1.15 (inactive); for `Clc1cc(Cl)c2c(c1)CCc1ccccc1C2n1ccnc1` (stereo not given): 0.769 (inactive).
Regarding `CCc1nc2ccccn2c1C(=O)NCc1ccccc1`, the larval motility is 1.39 (inactive).
Regarding `C[C@H]1[C@@H](c2cccc(C(F)(F)F)c2)OC(=O)N1C(=O)NCc1cncc2ccccc12`, the larval motility is 0.716 (inactive).
Same read-out and setting: the same measure for `Cc1cc(CCCOc2c(C)cc(-c3noc(C(F)(F)F)n3)cc2C)on1`: 1.46 (inactive).
For the compound `Nc1nnc(-c2ccc(Cl)cc2)s1`, the larval motility was 0.916 (inactive).
The same measure, in the same setting: next, `COc1cc(Cc2cc(N)nc(N)n2)cc(OC)c1OC`: 0.774 (inactive).
Still for that read-out and setting: the same measure for `O=C(Nc1nnc(-c2ccc(Cl)cc2)o1)c1nc2ccccc2s1`: 0.919 (inactive); for `CC[C@@]1(O)C(=O)OCc2c1cc1n(c2=O)Cc2cc3c([N+](=O)[O-])cccc3nc2-1`: 0.324 (active).

The same test, now with this note: 10 µM; 24 h.
Regarding `CC(C)(C)NC(=O)[C@@H]1C[C@@H]2CCCC[C@@H]2CN1C[C@@H](O)[C@H](Cc1ccccc1)NC(=O)[C@H](CC(N)=O)NC(=O)c1ccc2ccccc2n1`, the larval motility was 1.49 (inactive).
Turning to `CN(C)CC(=O)Nc1ccc2[nH]c(=O)c3ccccc3c2c1`, the larval motility is 0.463 (inactive).
As for `CC[N+]1(C/C2=C/CCCCCC2)CCC(NC(=O)C2c3cc(Cl)ccc3Oc3ccc(Cl)cc32)CC1` (stereo not given), the larval motility was 0.723 (inactive).
Consider `C[C@H](c1cccc2ccccc12)N(C)Cc1ccccc1`, for which the larval motility is 1.26 (inactive).
Still for that read-out and setting: the same measure for `CC1=C(/C=C/C(C)=C/C=C/C(C)=C/C(=O)Nc2ccc(O)cc2)C(C)(C)CCC1`: 0.595 (inactive); for `CCC(C)n1ncn(-c2ccc(N3CCN(c4ccc(OCC5COC(Cn6cncn6)(c6ccc(Cl)cc6Cl)O5)cc4)CC3)cc2)c1=O` (stereo not given): 0.571 (inactive).
Turning to `Oc1cccc(C(Nc2nccs2)c2ccc3cccnc3c2O)c1` (stereo not given), the larval motility is 0.912 (inactive).
Still for that read-out and setting: next, `O=C(NCc1ncc(C(F)(F)F)cc1Cl)c1c(Cl)cccc1Cl`: 1.42 (inactive).
Regarding `COc1ccc(CNC(=O)C2CCN([C@H](C)c3cccc4ccccc34)CC2)cc1`, the larval motility was 0.922 (inactive).
`CCOC(=O)N[C@@H]1CC[C@@H]2[C@@H](C1)C[C@H]1C(=O)O[C@H](C)[C@H]1[C@H]2/C=C/c1ccc(-c2cccc(F)c2)cn1`: the larval motility is 0.624 (inactive).
On the same count and under the same terms, next, `Oc1c(C(Nc2ccccn2)c2ccccc2)ccc2cccnc12` (stereo not given): 1.07 (inactive); `OC[C@@H]1CC[C@H](n2cnc3c(O)ncnc32)O1`: 0.963 (inactive).
Still for that read-out and setting: next, `Clc1cc(Cl)c2c(c1)CCc1ccccc1C2n1ccnc1` (stereo not given): 0.987 (inactive); `CCc1nc2ccccn2c1C(=O)NCc1ccccc1`: 0.997 (inactive); `C[C@H]1[C@@H](c2cccc(C(F)(F)F)c2)OC(=O)N1C(=O)NCc1cncc2ccccc12`: 0.359 (active).
Consider `Cc1cc(CCCOc2c(C)cc(-c3noc(C(F)(F)F)n3)cc2C)on1`, for which the larval motility was 0.903 (inactive).
`Nc1nnc(-c2ccc(Cl)cc2)s1`: the larval motility was 0.877 (inactive).
Turning to `COc1cc(Cc2cc(N)nc(N)n2)cc(OC)c1OC`, the larval motility was 1.44 (inactive).
Regarding `O=C(Nc1nnc(-c2ccc(Cl)cc2)o1)c1nc2ccccc2s1`, the larval motility is 1.05 (inactive).
On the same count and under the same terms, next, `CC[C@@]1(O)C(=O)OCc2c1cc1n(c2=O)Cc2cc3c([N+](=O)[O-])cccc3nc2-1`: 0.433 (inactive).
